FBA Mtb inh – Mtb FBA enzyme inhibitors, primary screen, biochemical, fluorescence, strain H37Rv; hit rate 2.3% among 360,000; AID 588726, 2011; purified M. tuberculosis FBA, fluorescence read-out; inhibition, % at 1 µM; Fructose-bisphosphate aldolase (Mycobacterium tuberculosis (strain ATCC 25618 / H37Rv)), …; in the data active means inhibition above about 27%
GDH-TPI counter-1 – GDH-TPI coupling enzyme inhibitors, primary screen, artefact control for M. tuberculosis FBA inhibitor project, biochemical, absorbance, full deck; GDH-TPI coupled enzyme counterscreen, NADH absorbance; inhibition, % at 4.8 µM; hit rate 1.2% among 360,000; AID 588335, 2011; in the data active means inhibition above about 30%
Anthrax LF prot – Bacillus anthracis LF protease inhibitors, primary screen, biochemical, multiplex microsphere, MLPCN library; AID 588501, 2011; Lethal factor (Bacillus anthracis), P15917; hit rate 0.12% among 360,000; multiplex microsphere protease cleavage assay; inhibition, % at 10 µM
Target sequence (P15917 whole entry, looked up): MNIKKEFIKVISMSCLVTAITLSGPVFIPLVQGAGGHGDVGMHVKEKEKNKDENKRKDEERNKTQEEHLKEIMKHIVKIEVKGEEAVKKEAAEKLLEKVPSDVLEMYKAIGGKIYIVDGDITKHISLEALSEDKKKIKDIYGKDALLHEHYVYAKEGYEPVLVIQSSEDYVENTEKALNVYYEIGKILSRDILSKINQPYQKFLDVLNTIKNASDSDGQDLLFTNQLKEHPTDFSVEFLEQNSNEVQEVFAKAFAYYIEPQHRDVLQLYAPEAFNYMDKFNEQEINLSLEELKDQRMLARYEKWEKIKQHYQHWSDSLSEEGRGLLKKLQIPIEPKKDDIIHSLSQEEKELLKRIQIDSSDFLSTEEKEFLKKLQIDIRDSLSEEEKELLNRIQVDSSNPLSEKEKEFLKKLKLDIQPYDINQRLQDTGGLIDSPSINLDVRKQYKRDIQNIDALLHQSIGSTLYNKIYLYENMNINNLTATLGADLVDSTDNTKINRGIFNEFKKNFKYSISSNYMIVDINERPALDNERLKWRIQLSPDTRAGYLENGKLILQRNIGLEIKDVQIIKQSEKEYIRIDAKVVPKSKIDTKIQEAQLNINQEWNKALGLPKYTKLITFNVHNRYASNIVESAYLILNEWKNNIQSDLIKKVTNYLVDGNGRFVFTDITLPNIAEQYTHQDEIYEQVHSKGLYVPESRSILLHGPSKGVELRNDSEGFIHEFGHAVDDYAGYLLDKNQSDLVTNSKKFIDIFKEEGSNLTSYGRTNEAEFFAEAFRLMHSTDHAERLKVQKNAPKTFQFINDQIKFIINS
BoNT F protease – BoNT/F light chain protease inhibitors, primary screen, biochemical, flow cytometry, MLPCN library; Botulinum neurotoxin type F light chain protease (Clostridium botulinum); Multiplex microsphere protease cleavage assay; inhibition, % at 10 µM; hit rate 0.22% among 360,000; AID 588497, 2011; in the data active means inhibition above about 35%, passing the limit was not always enough; inconclusive means no clear call, values can overlap the other calls
Bead autofluor – counter-screen for toxin protease inhibitors: compound fluorescence. compound autofluorescence counterscreen, microsphere flow cytometry; active compounds read high. fluorescence intensity (no concentration beside the values). hit rate 3.1% among 360,000. AID 624483; in the data active means fluorescence intensity above about 16000; inconclusive means no clear call, values can overlap the other calls
BoNT-A LC inh2 – BoNT/A light chain protease inhibitors, primary screen, biochemical, flow cytometry, MLPCN library | multiplex microsphere protease substrate cleavage | inhibition, % at 10 µM | hit rate 0.17% among 360,000 | AID 588499, 2011
Mtb FBA confirm – M. tuberculosis aldolase blockers, biochemical, fluorescence, strain H37Rv, confirmation. shares compounds with FBA Mtb inh. purified M. tuberculosis FBA, fluorescence read-out. inhibition, % at 1 µM. hit rate 78% among 5,600; in the data active means inhibition above about 27%
GDH-TPI counter-2 – GDH-TPI coupling enzyme inhibitors, artefact control for M. tuberculosis FBA inhibitor project, biochemical, fluorescence, high throughput; shares compounds with FBA Mtb inh; GDH-TPI coupled enzyme counterscreen; inhibition, % at 1 µM; hit rate 81% among 5,600; in the data active means inhibition above about 10%
Each line names hits and unclear results; the compound was inactive in the other large screens (follow-up assays come after a bar, where shown). Most compounds without a hit are left out; they make up all but 6.7% or so of the library. Unless noted, no stated cut-off is given here; in the data, active means inhibition above about 30%; inconclusive means no clear call, values can overlap the other calls; inactive means below that.

O=C(COc1ccccc1F)NNC(=O)Cc1ccc(S(=O)(=O)N2CCOCC2)s1	BoNT F protease inconclusive, Bead autofluor inconclusive
O=Cc1ccccc1-c1cn(CN2C(=O)c3ccccc3C2=O)nn1	none
CC1(C)Cc2nc3oc4c(NCc5ccccc5)ncnc4c3cc2CO1	FBA Mtb inh 60 | Mtb FBA confirm 47 | GDH-TPI counter-2 44
O=C(Nc1ccccc1)N1CCN(c2ccccn2)CC1	none
CC(=O)Nc1ccc(S(=O)(=O)Nc2cccc(-c3cn4cccnc4n3)c2)cc1	FBA Mtb inh 64 | Mtb FBA confirm inactive | GDH-TPI counter-2 inactive
O=C(c1cccn2c(=O)c3cc(Cl)ccc3nc12)N1CCOCC1	FBA Mtb inh 45.1, Bead autofluor 23073, BoNT-A LC inh2 inconclusive | Mtb FBA confirm inactive | GDH-TPI counter-2 inactive
Cc1cccc(NC(=O)Cn2c(=O)oc3ccccc32)n1	none
COc1ccccc1CNC(=O)c1cc(-c2ccccc2)nn1CC1CC(c2cccc([N+](=O)[O-])c2)=NO1 (stereo unspecified)	none
Cc1nc2oc3c(NCc4ccccn4)ncnc3c2c2c1COC(C)(C)C2	FBA Mtb inh 94 (no result: Anthrax LF prot, BoNT F protease, Bead autofluor, BoNT-A LC inh2) | Mtb FBA confirm 86 | GDH-TPI counter-2 74
COc1ccc(C2=Nn3c(nnc3-c3ccccc3OC)SC2)cc1OC1CCOC1 (stereo unspecified)	none
COc1ccc(-c2ccn(-c3cccc(F)n3)n2)cc1	none
CSc1ccc(-c2cc3c(c4c2ccn4C)C2CCC3O2)cc1 (stereo unspecified)	FBA Mtb inh 101 (no result: GDH-TPI counter-1) | Mtb FBA confirm inactive | GDH-TPI counter-2 12
CCOC(=O)N1CCN(CC(=O)N2c3ccccc3Sc3ccccc32)CC1	none
CC(=NCc1cccnc1)c1c(O)n(Cc2ccccc2)c(=O)[nH]c1=O	none
COc1ccccc1CN(CC(=O)NCc1ccc2c(c1)OCO2)C(=O)c1ccc2c(c1)OCCO2	none
Cc1cc(NC(=O)CCC(=O)N(Cc2cccs2)C(C(=O)NC2CCCC2)c2cccnc2)no1 (stereo unspecified)	none
CC1=CC(C)[C@H](/C=N/n2c(=O)[nH]c3c([nH]c4ccc(C)cc43)c2=O)C(C)C1 (stereo partly specified)	FBA Mtb inh 53 | Mtb FBA confirm inactive | GDH-TPI counter-2 inactive
c1cc(Nc2ncnc3sc4c(c23)CCC4)ccn1	FBA Mtb inh 60 | Mtb FBA confirm inactive | GDH-TPI counter-2 inactive
CN(CCNC(=O)c1c[nH]c2c1ccc1ccccc12)CCNC(=O)c1c[nH]c2c1ccc1ccccc12	FBA Mtb inh 29.5 | Mtb FBA confirm 193.4 | GDH-TPI counter-2 173.0
Cc1cc(C(=O)NNC(=S)NCc2ccccc2)cs1	none
CC1(C)Cc2c(cnn2-c2ccccc2)C(NC(=O)c2ccc[n+]([O-])c2)C1 (stereo unspecified)	none
Cc1cc(NC(=O)c2cc3ccccc3oc2=O)no1	none
Cc1c(Cc2ccccc2)c(=O)oc2cc(OCC(=O)N[C@@H](Cc3ccccc3)C(=O)O)ccc12	FBA Mtb inh 92 | Mtb FBA confirm 165 | GDH-TPI counter-2 136
Cc1ccc(SCC(=O)NCCSCc2ccccc2)cc1	none
COc1ccc2oc(C(F)(F)C(F)F)cc(=O)c2c1	FBA Mtb inh 43 | Mtb FBA confirm 75 | GDH-TPI counter-2 52
Cc1cccc(NC(=S)NCC(c2cccnc2)N2CCOCC2)c1 (stereo unspecified)	none
COc1cc(Cn2c3ccc(NC(=S)NCc4ccc(C)cc4)cc3c(=O)n2C)ccc1F	FBA Mtb inh 38 | Mtb FBA confirm 180 | GDH-TPI counter-2 138
CSc1ccc(/C=C/C(=O)OCC(=O)NC2CCCCCC2)cc1	FBA Mtb inh 30 | Mtb FBA confirm active | GDH-TPI counter-2 196
COC(=O)c1cn(-c2ccccc2)nc1-c1ccccc1	FBA Mtb inh 36 | Mtb FBA confirm 73 | GDH-TPI counter-2 56

Screening results from PubChem.
